# ± gives the standard deviation of the averaged measurements.
# Tested on: BJ5TA
# Assay: nucleolar normality score relative to DMSO (fraction of DMSO control); RPE1 is a non-cancer human cell line; higher = more normal nucleoli (less nucleolar stress)
# Description: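 Selected screen hits were validated in hTERT lines (BJ5TA, CHON-002, RPE1) and cancer lines (DLD1, HCT116). Cells were immunostained for nucleolin and UBF and the nucleolar normality score was measured per field of view, with 4 fields per drug. Scores are normalized to each cell line's own DMSO control. Dose and time are not stated for this panel.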
row,SMILES,nucleolar normality score
1,CCc1cnn2c(NCc3ccc[n+]([O-])c3)cc(N3CCCC[C@H]3CCO)nc12 [Dinaciclib],0.242 ± 0.0091
2,CC(C)c1cc(C(=O)N2Cc3ccc(CN4CCN(C)CC4)cc3C2)c(O)cc1O [Onalespib],0.294 ± 0.019
3,CN1CC[C@H](c2c(O)cc(O)c3c(=O)cc(-c4ccccc4Cl)oc23)[C@H](O)C1 [Flavopiridol],0.202 ± 0.03
4,COC[C@H](NC(=O)c1cnc(C)s1)C(=O)N[C@@H](COC)C(=O)N[C@@H](Cc1ccccc1)C(=O)[C@@]1(C)CO1 [Oprozomib],0.449 ± 0.043
5,CC(C)c1c2cc(-c3ccnc(NC4CCC(NC5CCOCC5)CC4)n3)ccc2nn1C (configuration not stated),0.317 ± 0.025
6,CN(C)CCNC(=O)c1cccn2c(=O)c3cc4ccccc4cc3nc12,0.0738 ± 0.013
7,COc1cccc2c1C(=O)c1c(O)c3c(c(O)c1C2=O)C[C@@](O)(C(=O)CO)C[C@@H]3O[C@H]1C[C@H](N)[C@H](O)[C@H](C)O1 [Doxorubicin],0.129 ± 0.025
8,Cc1nc(-c2cn3c(n2)-c2ccc(-c4cnn(C(C)(C)C(N)=O)c4)cc2OCC3)n(C(C)C)n1 [Taselisib],0.347 ± 0.013
9,CC(C)C[C@H](NC(=O)[C@H](CCc1ccccc1)NC(=O)CN1CCOCC1)C(=O)N[C@@H](Cc1ccccc1)C(=O)N[C@@H](CC(C)C)C(=O)[C@@]1(C)CO1 [Carfilzomib],0.328 ± 0.027
10,Cc1cnc(CNC(=O)c2c(=O)c3ccc(N4CCCN(C)CC4)nc3n3c2sc2ccccc23)cn1,0.107 ± 0.0069
11,C=CCNC1=C2C[C@@H](C)C[C@H](OC)[C@H](O)[C@@H](C)/C=C(\C)[C@H](OC(N)=O)[C@@H](OC)/C=C\C=C(/C)C(=O)NC(=CC1=O)C2=O,0.306 ± 0.0062
12,CC(C)n1nc(-c2ccc3oc(N)nc3c2)c2c(N)ncnc21 [Sapanisertib],0.418 ± 0.049
